Assays:
Test in all cases: log2 ratio of Biotin-Ahx-Ub-VS probe labelling (fragment/DMSO); higher = less target engagement (more negative = stronger competition), active = hit call of the paper (q ≤ 0.05, log2 ratio ≤ -1)
Settings in all cases: compound concentration: 200 uM; treatment time: 3 h
USP34 = USP34 (UniProt Q70CQ2)
Summary of the method: (§1)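 HEK293T lysate in Tris/CHAPS/IGEPAL buffer with protease inhibitors (495 µg per sample) was given fragment at 200 µM or vehicle for 3 h, in triplicate. It then received Biotin-Ahx-Ub-VS at 0.5 µM final for 1 h. Labelled DUBs were NeutrAvidin-enriched, digested with LysC and trypsin, and run by diaPASEF LC-MS/MS. Values are average log2 fragment/vehicle ratios by unpaired t-test on global-median-normalised Spectronaut quantities of proteins with ≥2 unique peptides.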

USP36 = target: T1, USP36 (UniProt Q9P275)
T1 sequence (whole entry): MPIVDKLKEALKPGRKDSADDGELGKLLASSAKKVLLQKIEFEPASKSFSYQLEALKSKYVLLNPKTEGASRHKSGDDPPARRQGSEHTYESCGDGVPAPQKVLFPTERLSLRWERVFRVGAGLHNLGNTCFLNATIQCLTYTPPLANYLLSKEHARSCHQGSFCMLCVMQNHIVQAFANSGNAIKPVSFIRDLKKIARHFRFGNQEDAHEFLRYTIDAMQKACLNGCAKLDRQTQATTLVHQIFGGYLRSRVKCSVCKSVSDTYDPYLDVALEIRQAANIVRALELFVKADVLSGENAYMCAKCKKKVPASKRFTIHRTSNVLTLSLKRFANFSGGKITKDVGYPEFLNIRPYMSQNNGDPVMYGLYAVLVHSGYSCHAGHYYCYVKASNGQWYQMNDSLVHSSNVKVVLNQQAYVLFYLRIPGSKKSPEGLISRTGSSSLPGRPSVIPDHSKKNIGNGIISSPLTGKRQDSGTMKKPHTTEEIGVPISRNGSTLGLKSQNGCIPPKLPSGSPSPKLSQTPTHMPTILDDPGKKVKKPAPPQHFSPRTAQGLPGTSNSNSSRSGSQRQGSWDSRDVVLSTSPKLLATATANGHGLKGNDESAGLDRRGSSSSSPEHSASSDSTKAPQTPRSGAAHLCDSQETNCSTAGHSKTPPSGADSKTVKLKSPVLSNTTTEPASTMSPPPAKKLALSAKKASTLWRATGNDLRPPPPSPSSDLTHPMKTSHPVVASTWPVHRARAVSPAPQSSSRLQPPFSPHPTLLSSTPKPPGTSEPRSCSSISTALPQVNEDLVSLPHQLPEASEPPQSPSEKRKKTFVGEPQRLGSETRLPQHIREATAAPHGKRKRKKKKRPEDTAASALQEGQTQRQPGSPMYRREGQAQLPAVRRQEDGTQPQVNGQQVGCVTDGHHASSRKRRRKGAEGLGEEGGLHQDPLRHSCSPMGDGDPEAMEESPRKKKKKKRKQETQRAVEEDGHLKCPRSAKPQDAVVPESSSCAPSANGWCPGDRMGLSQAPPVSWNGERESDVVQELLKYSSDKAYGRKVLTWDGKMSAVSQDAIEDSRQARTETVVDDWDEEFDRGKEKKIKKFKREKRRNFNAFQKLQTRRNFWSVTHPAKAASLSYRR
Summary of the method: as §1

USP38 = target: T2, USP38 (UniProt Q8NB14)
T2 sequence (whole entry): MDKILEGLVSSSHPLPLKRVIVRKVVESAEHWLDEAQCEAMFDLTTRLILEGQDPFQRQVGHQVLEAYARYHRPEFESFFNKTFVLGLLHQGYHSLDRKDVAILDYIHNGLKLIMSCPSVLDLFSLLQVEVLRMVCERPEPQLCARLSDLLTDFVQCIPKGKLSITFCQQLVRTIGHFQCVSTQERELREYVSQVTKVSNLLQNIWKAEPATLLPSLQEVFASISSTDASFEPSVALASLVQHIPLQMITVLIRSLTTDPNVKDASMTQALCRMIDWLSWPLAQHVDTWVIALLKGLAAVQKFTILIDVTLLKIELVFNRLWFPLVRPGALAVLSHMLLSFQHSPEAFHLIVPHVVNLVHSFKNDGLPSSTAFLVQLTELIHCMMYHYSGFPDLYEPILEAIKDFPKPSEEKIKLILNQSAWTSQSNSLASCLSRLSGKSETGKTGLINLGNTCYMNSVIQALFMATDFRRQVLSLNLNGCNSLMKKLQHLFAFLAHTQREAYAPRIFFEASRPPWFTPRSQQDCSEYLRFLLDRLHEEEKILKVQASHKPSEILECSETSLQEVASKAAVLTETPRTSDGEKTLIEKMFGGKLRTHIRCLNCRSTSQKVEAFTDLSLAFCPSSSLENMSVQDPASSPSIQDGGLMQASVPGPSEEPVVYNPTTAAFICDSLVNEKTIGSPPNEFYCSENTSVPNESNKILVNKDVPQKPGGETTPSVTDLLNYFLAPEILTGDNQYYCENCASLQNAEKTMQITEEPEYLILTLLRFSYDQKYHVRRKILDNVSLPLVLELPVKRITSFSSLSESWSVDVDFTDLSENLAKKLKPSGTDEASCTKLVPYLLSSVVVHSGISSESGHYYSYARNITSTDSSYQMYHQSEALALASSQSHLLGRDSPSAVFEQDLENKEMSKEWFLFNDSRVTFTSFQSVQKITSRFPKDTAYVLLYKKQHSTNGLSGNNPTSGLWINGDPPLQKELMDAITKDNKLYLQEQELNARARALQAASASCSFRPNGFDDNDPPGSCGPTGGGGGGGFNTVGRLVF
Summary of the method: as §1

USP39 = target: T3, USP39 (UniProt Q53GS9)
T3 sequence (whole entry): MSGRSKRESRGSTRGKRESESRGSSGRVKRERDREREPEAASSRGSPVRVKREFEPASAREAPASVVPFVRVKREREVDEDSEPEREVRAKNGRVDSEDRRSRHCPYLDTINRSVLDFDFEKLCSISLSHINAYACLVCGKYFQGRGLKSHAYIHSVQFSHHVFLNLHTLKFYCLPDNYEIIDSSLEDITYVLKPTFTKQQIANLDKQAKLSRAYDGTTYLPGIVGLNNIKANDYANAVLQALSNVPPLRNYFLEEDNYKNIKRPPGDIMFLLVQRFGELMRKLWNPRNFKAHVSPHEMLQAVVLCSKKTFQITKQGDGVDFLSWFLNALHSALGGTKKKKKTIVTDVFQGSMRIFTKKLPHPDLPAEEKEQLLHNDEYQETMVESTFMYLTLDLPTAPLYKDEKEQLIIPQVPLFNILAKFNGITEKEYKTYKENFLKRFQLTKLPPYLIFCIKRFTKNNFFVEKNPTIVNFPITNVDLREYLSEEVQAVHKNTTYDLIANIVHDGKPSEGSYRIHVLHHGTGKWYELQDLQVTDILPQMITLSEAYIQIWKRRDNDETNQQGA
Summary of the method: as §1

USP4 = target: T4, USP4 (UniProt Q13107)
T4 sequence (whole entry): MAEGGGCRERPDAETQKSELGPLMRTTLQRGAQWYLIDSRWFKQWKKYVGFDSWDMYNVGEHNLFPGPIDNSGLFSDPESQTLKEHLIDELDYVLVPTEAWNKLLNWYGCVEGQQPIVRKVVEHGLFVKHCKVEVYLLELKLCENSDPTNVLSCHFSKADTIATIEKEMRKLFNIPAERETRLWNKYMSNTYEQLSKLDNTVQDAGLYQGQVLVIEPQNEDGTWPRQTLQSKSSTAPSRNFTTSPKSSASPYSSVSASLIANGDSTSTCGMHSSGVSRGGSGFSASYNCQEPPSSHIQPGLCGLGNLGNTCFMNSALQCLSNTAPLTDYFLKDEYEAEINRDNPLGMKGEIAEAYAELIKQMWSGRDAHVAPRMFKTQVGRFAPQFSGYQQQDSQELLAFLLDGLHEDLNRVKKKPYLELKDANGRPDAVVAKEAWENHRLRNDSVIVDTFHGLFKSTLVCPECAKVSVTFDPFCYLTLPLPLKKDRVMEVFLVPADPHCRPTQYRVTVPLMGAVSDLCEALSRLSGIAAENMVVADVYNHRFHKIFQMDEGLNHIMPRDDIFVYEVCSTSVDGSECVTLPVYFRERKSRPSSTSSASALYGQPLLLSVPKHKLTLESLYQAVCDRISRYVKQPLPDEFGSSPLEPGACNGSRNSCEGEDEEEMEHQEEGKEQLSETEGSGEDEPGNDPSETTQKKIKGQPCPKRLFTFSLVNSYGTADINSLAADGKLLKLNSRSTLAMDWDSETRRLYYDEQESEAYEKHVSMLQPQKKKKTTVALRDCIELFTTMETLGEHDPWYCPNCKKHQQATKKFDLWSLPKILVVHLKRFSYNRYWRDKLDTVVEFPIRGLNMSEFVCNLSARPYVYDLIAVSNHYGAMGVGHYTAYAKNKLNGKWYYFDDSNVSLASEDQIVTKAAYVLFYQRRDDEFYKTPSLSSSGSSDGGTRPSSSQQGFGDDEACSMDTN
Summary of the method: as §1

Measured: log2 ratio of Biotin-Ahx-Ub-VS probe labelling

USP34, sequence (Q70CQ2 whole entry, the tested form may be a part): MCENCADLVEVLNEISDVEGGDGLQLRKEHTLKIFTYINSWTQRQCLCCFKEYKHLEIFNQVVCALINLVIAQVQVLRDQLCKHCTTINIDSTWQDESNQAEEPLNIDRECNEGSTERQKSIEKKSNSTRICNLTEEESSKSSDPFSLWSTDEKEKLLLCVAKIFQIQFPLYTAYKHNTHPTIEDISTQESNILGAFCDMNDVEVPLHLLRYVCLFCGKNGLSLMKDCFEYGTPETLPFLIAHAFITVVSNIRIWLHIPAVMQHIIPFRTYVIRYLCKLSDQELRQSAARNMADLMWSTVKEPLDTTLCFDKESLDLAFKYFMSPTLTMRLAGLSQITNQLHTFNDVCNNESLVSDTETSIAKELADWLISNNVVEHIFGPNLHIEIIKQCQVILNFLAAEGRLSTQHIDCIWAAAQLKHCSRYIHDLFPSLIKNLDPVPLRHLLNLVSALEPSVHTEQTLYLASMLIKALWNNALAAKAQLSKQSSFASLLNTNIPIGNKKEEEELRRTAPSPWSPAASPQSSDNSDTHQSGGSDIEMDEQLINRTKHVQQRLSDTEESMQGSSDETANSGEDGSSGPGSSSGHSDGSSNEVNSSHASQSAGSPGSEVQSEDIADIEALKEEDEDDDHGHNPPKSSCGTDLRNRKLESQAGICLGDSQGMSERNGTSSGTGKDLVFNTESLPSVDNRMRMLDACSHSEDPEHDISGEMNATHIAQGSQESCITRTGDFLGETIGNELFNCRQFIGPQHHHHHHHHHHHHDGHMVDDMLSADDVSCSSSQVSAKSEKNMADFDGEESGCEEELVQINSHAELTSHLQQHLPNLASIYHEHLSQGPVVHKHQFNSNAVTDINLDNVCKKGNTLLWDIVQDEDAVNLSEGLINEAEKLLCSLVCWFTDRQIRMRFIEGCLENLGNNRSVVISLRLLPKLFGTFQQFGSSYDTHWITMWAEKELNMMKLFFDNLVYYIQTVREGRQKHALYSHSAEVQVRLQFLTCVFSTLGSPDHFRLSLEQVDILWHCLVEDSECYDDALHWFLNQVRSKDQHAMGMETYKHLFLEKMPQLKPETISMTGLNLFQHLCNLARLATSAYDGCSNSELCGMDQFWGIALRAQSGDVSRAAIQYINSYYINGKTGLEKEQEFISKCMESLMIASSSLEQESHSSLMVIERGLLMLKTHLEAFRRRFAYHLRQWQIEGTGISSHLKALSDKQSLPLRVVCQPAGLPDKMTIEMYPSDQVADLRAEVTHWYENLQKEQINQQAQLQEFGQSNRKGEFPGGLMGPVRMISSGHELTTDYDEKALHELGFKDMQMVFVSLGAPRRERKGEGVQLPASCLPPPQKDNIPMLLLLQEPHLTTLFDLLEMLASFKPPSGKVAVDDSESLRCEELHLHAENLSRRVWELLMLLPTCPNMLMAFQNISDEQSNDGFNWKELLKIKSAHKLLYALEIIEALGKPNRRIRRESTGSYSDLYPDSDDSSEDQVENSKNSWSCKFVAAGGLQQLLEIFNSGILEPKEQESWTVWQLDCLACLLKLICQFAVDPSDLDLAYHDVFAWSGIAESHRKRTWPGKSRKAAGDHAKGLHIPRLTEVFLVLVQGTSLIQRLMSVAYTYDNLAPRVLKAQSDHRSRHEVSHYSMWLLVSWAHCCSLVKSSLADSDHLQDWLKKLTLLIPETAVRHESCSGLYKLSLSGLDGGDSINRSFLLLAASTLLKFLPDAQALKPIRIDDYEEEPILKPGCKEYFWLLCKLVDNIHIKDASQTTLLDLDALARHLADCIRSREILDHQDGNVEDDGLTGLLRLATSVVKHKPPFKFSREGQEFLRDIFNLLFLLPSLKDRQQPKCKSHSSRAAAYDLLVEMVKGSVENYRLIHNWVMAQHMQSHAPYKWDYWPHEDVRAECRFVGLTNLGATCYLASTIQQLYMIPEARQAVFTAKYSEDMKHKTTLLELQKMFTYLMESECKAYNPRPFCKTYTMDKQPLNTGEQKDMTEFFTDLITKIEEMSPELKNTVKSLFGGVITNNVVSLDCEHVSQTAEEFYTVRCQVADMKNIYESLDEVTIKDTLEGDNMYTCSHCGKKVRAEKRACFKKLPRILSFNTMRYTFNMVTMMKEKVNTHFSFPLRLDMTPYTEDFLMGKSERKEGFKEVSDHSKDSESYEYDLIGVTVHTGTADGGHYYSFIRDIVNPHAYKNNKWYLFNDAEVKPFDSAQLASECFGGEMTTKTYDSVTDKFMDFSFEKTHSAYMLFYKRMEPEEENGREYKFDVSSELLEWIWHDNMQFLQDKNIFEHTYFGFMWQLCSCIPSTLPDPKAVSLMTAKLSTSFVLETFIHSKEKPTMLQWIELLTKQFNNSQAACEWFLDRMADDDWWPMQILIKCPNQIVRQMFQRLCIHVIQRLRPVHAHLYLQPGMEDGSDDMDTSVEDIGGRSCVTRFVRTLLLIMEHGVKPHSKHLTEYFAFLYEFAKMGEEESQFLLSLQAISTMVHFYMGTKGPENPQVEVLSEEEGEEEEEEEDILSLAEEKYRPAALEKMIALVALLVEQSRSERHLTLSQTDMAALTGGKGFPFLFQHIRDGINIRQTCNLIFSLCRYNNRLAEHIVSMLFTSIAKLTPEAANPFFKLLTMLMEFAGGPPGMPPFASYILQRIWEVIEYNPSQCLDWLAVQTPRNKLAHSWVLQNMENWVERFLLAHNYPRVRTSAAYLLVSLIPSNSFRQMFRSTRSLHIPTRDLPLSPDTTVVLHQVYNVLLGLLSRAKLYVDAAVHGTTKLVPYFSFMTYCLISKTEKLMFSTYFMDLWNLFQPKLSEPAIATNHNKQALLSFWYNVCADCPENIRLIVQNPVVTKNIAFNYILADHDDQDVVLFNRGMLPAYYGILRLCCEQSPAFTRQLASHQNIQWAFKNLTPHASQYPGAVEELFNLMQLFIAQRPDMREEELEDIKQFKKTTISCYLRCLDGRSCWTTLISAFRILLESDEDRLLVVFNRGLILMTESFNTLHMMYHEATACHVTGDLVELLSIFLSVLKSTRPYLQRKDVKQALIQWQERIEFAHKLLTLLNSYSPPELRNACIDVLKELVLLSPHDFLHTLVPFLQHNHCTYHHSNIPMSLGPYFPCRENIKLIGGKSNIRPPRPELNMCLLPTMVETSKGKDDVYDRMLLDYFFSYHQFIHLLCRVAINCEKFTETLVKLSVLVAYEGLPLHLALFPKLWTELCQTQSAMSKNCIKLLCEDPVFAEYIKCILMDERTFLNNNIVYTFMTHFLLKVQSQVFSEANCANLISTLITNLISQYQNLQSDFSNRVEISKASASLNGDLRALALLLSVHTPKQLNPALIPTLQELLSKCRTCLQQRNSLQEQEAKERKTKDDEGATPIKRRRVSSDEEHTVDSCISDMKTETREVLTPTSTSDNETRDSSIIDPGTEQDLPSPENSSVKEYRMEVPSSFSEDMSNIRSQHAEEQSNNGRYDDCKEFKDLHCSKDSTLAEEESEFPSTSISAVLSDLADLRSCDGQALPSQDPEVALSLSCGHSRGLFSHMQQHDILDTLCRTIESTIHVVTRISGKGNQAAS

Cl.O=C(CCl)N[C@H]1C[C@@H](n2cccn2)C1
inactive: USP34 -0.109 | USP36 0.0625 | USP38 0.192 | USP39 0.31 | USP4 -0.0753

Source: the supplement of paper PMC11732987, “Enantioselective OTUD7B fragment discovery through chemoproteomics screening and high-throughput optimisation” (Communications Chemistry, 2025)
